Hits are enriched below; roughly 3.1% of the tested compounds scored in any of these assays.
Tau FP inhib: inhibitors of human tau fibril formation; P10636; K18 P301L tau heparin fibrillization, Alexa594 FP, 6 h; Potency, µM (top dose mostly 57.7 µM), for inactives: at the highest dose activity, negative = inhibition, usual class: inhibitors; 0.39% of 280,000 active; AID 1468; further: nearly all actives have a fitted effect of over 55% in size
Target sequence (P10636 561-689 P618L limits assumed): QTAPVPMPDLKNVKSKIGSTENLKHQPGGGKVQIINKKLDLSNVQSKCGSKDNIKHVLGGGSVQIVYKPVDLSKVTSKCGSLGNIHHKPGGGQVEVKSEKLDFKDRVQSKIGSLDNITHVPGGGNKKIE
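Human tau K18 […] P301L fragment, 15 uM unlabeled plus 0.24 uM Alexa 594-labeled tau (final), with compound and 20 uM heparin in 100 mM sodium acetate pH 7; 6 hr at 37 C, then Alexa 594 FP read.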
TRb-SRC2 inh: inhibitors of human thyroid hormone receptor beta-SRC2 interaction | 0.065% of 280,000 active | AID 1469 | Potency, µM (series often up to 106 µM), for inactives: at the highest dose activity change, negative = inhibition, hits mostly inhibitors | TRbeta-SRC2 peptide binding, fluorescence polarization; receptor liganded with 1 µM T3;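 further: plate controls were bound peptide for no effect and peptide without receptor for full effect; nearly all actives have a fitted effect of over 50% in size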
Target sequence (P10828 whole entry, looked up): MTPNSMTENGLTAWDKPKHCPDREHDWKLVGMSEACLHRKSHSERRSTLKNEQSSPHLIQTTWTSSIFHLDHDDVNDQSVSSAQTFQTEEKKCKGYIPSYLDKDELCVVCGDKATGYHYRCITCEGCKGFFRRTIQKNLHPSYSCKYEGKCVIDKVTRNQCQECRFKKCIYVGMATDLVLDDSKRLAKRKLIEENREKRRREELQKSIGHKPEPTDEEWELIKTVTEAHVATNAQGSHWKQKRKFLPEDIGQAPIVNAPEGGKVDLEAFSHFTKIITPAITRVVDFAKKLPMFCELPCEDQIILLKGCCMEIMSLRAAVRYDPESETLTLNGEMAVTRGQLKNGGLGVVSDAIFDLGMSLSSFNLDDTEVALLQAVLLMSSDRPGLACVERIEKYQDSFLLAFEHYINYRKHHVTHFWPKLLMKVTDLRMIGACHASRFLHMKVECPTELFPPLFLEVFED
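Human TRb LBD (0.6 uM) plus Texas Red-labeled SRC2 peptide (20 nM), 1uM T3, 5% DMSO, 5 hr at ambient temperature. Decreased polarization (555/632 nm) flags inhibition; data normalized to free and bound peptide controls.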
Tau fibril ThT: tau fibrillization inhibition (ThT binding). recombinant tau K18 P301L, heparin-induced fibrillization, ThT fluorescence. AID 1460. Potency, µM (titrated, usually from 57.4 µM), for inactives: top-dose activity, negative = inhibition, usual class: inhibitors. 2.1% of 270,000 active. P10636; further: nearly all actives have a fitted effect of over 55% in size
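Heparin-induced fibrillization of the P301L-mutant K18 repeat-domain fragment of human tau was followed by ThT binding in quantitative high-throughput format.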
TexasRed fluor: alters Texas Red total fluorescence, flagging assay interference; TRb/SRC2 Texas Red total fluorescence interference; Potency, µM (titrated, usually from 106 µM), inactives show at the highest dose fluorescence change, negative = quenching; 0.29% of 280,000 active; active means well fitted curve in either direction with a large enough effect; inconclusive means small, poorly fitted or top-dose-only effect
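Human TRβ ligand-binding domain (0.6 uM) and Texas Red SRC2 peptide (20 nM) in Tris buffer with 1 uM T3 and 5% DMSO were incubated with pinned compound for 5 hr at ambient temperature. Total fluorescence was computed as S + 2P (555/632 nm).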
Tau fluor counter: counter-screen for tau fibril formation inhibitors; tau K18 P301L Alexa594 fluorescence, heparin fibrillization; Potency, µM (doses to about 57.7 µM), for the others: at the highest dose activity change, negative = decrease; 0.93% of 280,000 active; further: nearly all actives have a fitted effect of over 55% in size
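Human tau K18 P301L (15 uM unlabeled, 0.24 uM Alexa 594-labeled) in 100 mM sodium acetate pH 7 with 20 uM heparin, 6 hr at 37 C. ThT 30 uM added, 1 hr ambient; Alexa 594 FP and total fluorescence read at 555/632 nm.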
The depositor's hits bear a star; ? = inconclusive; / = no result given; [ ] = dose if it differs, or a comment. Unless noted, the call rests on the fitted dose curve; in most records, active means well fitted curve in the direction sought with a large enough effect; inconclusive means small, poorly fitted or top-dose-only effect, or another doubt; inactive means no such curve, though single readings can be large; an effect the other way counts as inactive or inconclusive. Unless noted, on the % scale 0 is the no-effect control and ±100 the full control effect; potency means the concentration at half of the fitted maximal effect.

SMILES	Tau FP inhib	TRb-SRC2 inh	Tau fibril ThT	TexasRed fluor	Tau fluor counter
Cc1ccc(O)cc1C	/	-1%	/	-2%	/
CN1CCc2nc3sc(C#N)c(N)c3c(-c3cccs3)c2C1	?	0%	28µM*	-9%	?
O=C1NC(=O)C(=C/C=C/c2coc3ccc(Br)cc3c2=O)C(=O)N1	?	?	7.9µM*	25µM*[fluorescent]	-20%
[O-]/[N+](=C/c1cccnc1)c1ccc(Br)cc1	?	2%	28µM*	-3%	-20%
CC(C)c1cc2c(c(O)c1O)[C@@]1(C(=O)O)CCCC(C)(C)[C@@H]1CC2	?	-5%	14µM*	-1%	?
C/C(=N\C(N)=O)N(C)Cc1ccc(Cl)nc1	/	-1%[201 µM]	/	2%[201 µM]	/
C=C(C)CN(CC)c1c([N+](=O)[O-])cc(C(F)(F)F)cc1[N+](=O)[O-]	/	-3%[201 µM]	/	1%[201 µM]	/
CSc1nnc(C(C)(C)C)c(=O)n1N	/	-1%[201 µM]	/	-3%[201 µM]	/
O=c1[nH]c(O)c(N=Nc2ccc3c(c2)OCCO3)c(=O)[nH]1	11%	-1%	5.6µM*	-4%	-8%
O=C(Nc1ccc2nc(-c3cccs3)c(-c3cccs3)nc2c1)NC1CC1	22µM*	1%	?	3%	?
CC(C)(C)OOC(C)(C)c1ccc(C(C)(C)OOC(C)(C)C)cc1	/	1%[201 µM]	/	-5%[201 µM]	/
CCN1C(=O)C(=Cc2ccc(C)s2)C(=O)N(CC)C1=S	?	-5%	14µM*	-2%	-29%
CC(=O)O[C@@H]1C[C@@]2(C)C(c3ccoc3)C[C@H]3O[C@]32[C@]2(C)C(=O)C(O)=C3C(C)(C)C(=O)C=C[C@]3(C)C12 (some centres undefined)	?	-6%	25µM*	-1%	-8%
CCCCN1C(=O)/C(=C/C=C/c2ccco2)C(=O)NC1=S	?	?	16µM*	18%	-30%
CC(C)C(=O)OCC(C)(C)C(OC(=O)C(C)C)C(C)C (centres undefined)	/	-3%[201 µM]	/	-1%[201 µM]	/
COC(=O)/C=C(\C)OP(=O)(OC)OC	/	-3%[201 µM]	/	-1%[201 µM]	/
CCC[CH2][Sn]([CH2]CCC)([CH2]CCC)[O][Sn]([CH2]CCC)([CH2]CCC)[CH2]CCC	/	-3%[201 µM]	/	3%[201 µM]	/
O=c1[nH]c(O)c(Cc2ccc3c(c2)OCO3)c(=O)[nH]1	15%	1%	/	-1%	?
O=C1NC(=O)C(=Cc2coc3ccccc3c2=O)C(=O)N1	?	-5%	?	0%	-19%
COCCNC(=O)c1c(NC(=O)c2ccco2)n(Cc2ccccc2)c2nc3ccccc3nc12	?	-24%	14µM*	-5%	?
COC(=O)c1ccccc1S(=O)(=O)NC(=O)N(C)c1nc(C)nc(OC)n1	/	2%[201 µM]	/	-1%[201 µM]	/
CCc1ccc(N2C(=O)NC(=O)/C(=C\C=C\c3ccco3)C2=O)cc1	13µM*	5%	10µM*	10%	-7%
O=C(C[N+]12CCC(CC1)C(OC(=O)c1ccccc1)C2)c1ccc([N+](=O)[O-])cc1 (centres undefined)	8%	-4%	-18%	-3%	-5%
O=C(Nc1ccc(OC(F)(F)F)cc1)Oc1ccccc1N1CCCCC1	?	-9%	/	-1%	-24%
O=C/C(Cl)=C(/Cl)C(=O)O	/	-4%[201 µM]	/	1%[201 µM]	/
SMILES	Tau FP inhib	TRb-SRC2 inh	Tau fibril ThT	TexasRed fluor	Tau fluor counter
C/C=C(\C)C(=O)O[C@H]1C[C@@H](OC(C)=O)[C@@]2(C(=O)OC)CO[C@H]3[C@@H](O)[C@@](C)([C@]45O[C@@]4(C)[C@H]4C[C@@H]5O[C@@H]5OC=C[C@@]54O)[C@H]4[C@]1(CO[C@]4(O)C(=O)OC)[C@@H]32	/	-2%[201 µM]	/	-3%[201 µM]	/
COc1cc2c(cc1OC)-c1c(OC)c(OC)c(OC)c3ccnc(c13)C2=O	-2%	2%	10µM*	-2%	-26%
CCc1c(C)nc(N)nc1N1N=C1SC(C(C)=O)C(C)=O	?	7%	18µM*	-3%	-20%
O=C1OC(c2cc(I)c(O)c(I)c2)(c2cc(I)c(O)c(I)c2)c2ccccc21	?	13%	13µM*	?	7.1µM*[quencher]
CC(C)c1ccc(N2C(=O)NC(=O)/C(=C/C=C/c3ccco3)C2=O)cc1	14µM*	11%	14µM*	10%	-29%
C=CCc1cc(C=C2C(=O)NC(=O)NC2=O)cc(OC)c1OCc1ccc(C(=O)O)cc1	?	-8%	?	-3%	-15%
O=[N+]([O-])c1ccc(N2CCCCCC2)c2ncccc12	-4%	2%	16µM*	-3%	-28%
CC(C)NC(=O)N1CC(=O)N(c2cc(Cl)cc(Cl)c2)C1=O	/	4%[201 µM]	/	0%[201 µM]	/
CC(N=Cc1c(O)n(C2CC2)c(=S)[nH]c1=O)c1ccccc1 (centres undefined)	-7%	0%	-8%	3%	-16%
CCOP(=O)(OCC)OP(=O)(OCC)OCC	/	6%[201 µM]	/	-1%[201 µM]	/
Cc1ccc(NC(=O)Cn2cc(C(=O)c3ccccc3)c3ccccc32)cc1	-19%	-15%	5%	0.025µM*[quencher]	?
CCCCN1C(=O)/C(=C/c2ccc(N(C)C)cc2)C(=O)N(Cc2ccco2)C1=O	-12%	?	?	40µM*[fluorescent]	-11%
O=c1[nH]sc2cc(F)ccc12	28µM*	-6%	11µM*	-1%	-25%
CCNS(=O)(=O)C(F)(F)C(F)(F)C(F)(F)C(F)(F)C(F)(F)C(F)(F)C(F)(F)C(F)(F)F	/	-1%[201 µM]	/	-2%[201 µM]	/
CC(C)CCCC(C)C1CCC2C3=CC[C@@H]4CC(O)CC[C@@]4(C)C3CC[C@]21C (some centres undefined)	-4%	-5%	?	-4%	-5%
O=C1C(Cl)=C(Cl)C(=O)C(Cl)=C1Cl	1.4µM*	-3%	1.4µM*	-10%	14µM*[quencher]
O=[N+]([O-])c1ccc(N2CCCCC2)c2ncccc12	-15%	12%	16µM*	-1%	?
Cc1ccc2ccccc2c1C	/	4%	/	-1%	/
CN1C[C@H](C(=O)N[C@]2(C)O[C@@]3(O)C4CCCN4C(=O)[C@H](Cc4ccccc4)N3C2=O)C[C@@H]2c3cccc4[nH]cc(c34)C[C@H]21 (some centres undefined)	4%	0%	?	-7%	13µM*[quencher]
O=C1NC(=O)N(Cc2ccccc2)C(=O)/C1=C\c1ccco1	-5%	4%	?	4%	-4%
CC1(C)CC(=O)C2=C(C1)OC(N)=C([N+](=O)[O-])C2c1ccc(C#N)s1 (centres undefined)	?	-1%	8.9µM*	-4%	?

Assay outcomes (PubChem)
